The results in this text go back to PubChem BioAssay (Tox21).

“And” between values parts separate entries of the source, which are not always exact repeats. Identical values can stand only once. Records with an inconclusive call do not appear. The source made the active and inactive calls. Unless noted, the call rests on the fitted dose curve; in most records, active means well fitted curve in the direction sought with a large enough effect in the repeat runs; inconclusive means weak or mixed curves; inactive means no such curve, though single readings can be large; an effect the other way counts as inactive or inconclusive.

Experiment [1] in a line: qHTS assay for small molecules that induce genotoxicity in human embryonic kidney cells expressing luciferase-tagged ATAD5 (AID 651632). Further: nearly all actives have a fitted effect of over 15% in size. An outline of the steps: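 Test compounds were delivered by pin tool onto HEK293T reporter cells (2,000/well) expressing ATAD5 fused to luciferase. After 16 hr at 37C, 5% CO2, Amplite was added for 30 min at room temperature and luminescence was measured.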

Experiment [2] can be described thus: qHTS assay for small molecule agonists of the p53 signaling pathway - cell viability (AID 651633; calls by dose curve; further: nearly all actives have a fitted effect of over 30% in size; further: potency means the concentration at half of the fitted maximal effect). An outline of the steps: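 Viability counter-read: CellTiter-Glo luminescence (30 min, room temperature) in the same p53RE-bla plates. These plates had been exposed to compounds for 16 h at 37 C.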
Background: qHTS replaces the single test concentration by a dilution series.

The nature of experiment [3]: qHTS assay for small molecules that induce genotoxicity in human embryonic kidney cells expressing luciferase-tagged ATAD5 - cell viability (AID 651634; calls by dose curve; further: nearly all actives have a fitted effect of over 25% in size; further: potency means the concentration at half of the fitted maximal effect). An outline of the steps:
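Quantitative high-throughput format. HEK293T cells expressing ATAD5 fused to luciferase were plated at 2,000 cells/well and treated 15.5 hr with compound versus DMSO. Viability was determined by fluorescent live-cell protease substrate, 30 min at 37C.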

A short description of experiment [4]: qHTS assay for small molecule disruptors of the mitochondrial membrane potential - cell viability (AID 720634; calls by dose curve;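 further: human HepG2 liver cancer cells; series mostly up to about 83 µM; nearly all actives have a fitted effect of over 20% in size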). An outline of the steps: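 Same-well counter-screen: following the MMP dye addition, CellTiter-Glo was added to 1 hr compound-treated HepG2 cells and luminescence read after 30 min at room temperature.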
A short description of experiment [5]: qHTS assay to test for compound auto fluorescence at 590 nm (red) in HepG2 cells (AID 720674). An outline of the steps:
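1 hr compound incubation on HepG2 cells, 37 C, 5% CO2; plate read ex 540 nm / em 590 nm; intensities reported as Rose Bengal sodium equivalents.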

Experiment [6] can be described thus: qHTS assay to test for compound auto fluorescence at 535 nm (green) in HepG2 cells (AID 720675).
Experiment [7] can be described thus: qHTS assay to test for compound auto fluorescence at 460 nm (blue) in HEK293 cells (AID 720678). Further: potency means the concentration at half of the fitted maximal effect. An outline of the steps:
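Auto fluorescence in the blue band was quantified as triamterene equivalency. HEK293 cells were seeded at 2,000/well, dosed after a 4-5 hr attachment, and kept overnight at 37C before the 405/460 nm reading.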

The nature of experiment [8]: qHTS assay to test for compound auto fluorescence at 590 nm (red) in HEK293 cells (AID 720679). An outline of the steps: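 Autofluorescence equivalency to Rose Bengal sodium, 540/590nm, in HEK293 cells exposed overnight to 23 nL compound per well.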
Experiment [9] can be described thus: qHTS assay for small molecule disruptors of the mitochondrial membrane potential (AID 720635). Further: potency means the concentration at half of the fitted maximal effect. In outline:
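Mitochondrial membrane potential tracked with Mito-MPS dye, red aggregates (ex 540/em 590 nm) against green monomers (ex 490/em 535 nm). Compound treatment 1 hr at 37C, dye 30 min in HepG2.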
Tags describe the fitted curve by direction and shape or compound fluorescence and quenching.

`C[N+](C)(C)CCOP(=O)(O)OP(=O)([O-])OC[C@H]1O[C@@H](n2ccc(N)nc2=O)[C@H](O)[C@@H]1O`: the Potency result in experiment [1], in experiment [2], in experiment [3], in experiment [4], in experiment [6] and in [7] was “inactive” throughout. For the same molecule, the molecule was classed as inactive in [5] and in experiment [8].

Take `NCc1cccc(C2CCN(C(=O)c3ccc(C#Cc4ccccc4F)o3)CC2)c1`: the Potency entry in experiment [1], in experiment [4], in experiment [9], in experiment [6] and in experiment [7] was “inactive” throughout. Besides, the Potency in experiment [2] was 61.1 µM (active). Moreover, the result in experiment [5] and in experiment [8] was inactive.

On to `C/C(=C(/CCO)SSCC1CCCO1)N(C=O)Cc1cnc(C)nc1N` (stereo not given), for which the Potency entry in experiment [1], in experiment [2], in experiment [3], in [4], in experiment [6] and in experiment [7] was “inactive” in each case. Also, the molecule was called inactive in [8].

Regarding `CN(C)CCOc1ccc(/C(=C(/CCCl)c2ccccc2)c2ccccc2)cc1`, the Potency entry in [1], in experiment [3], in experiment [4] and in experiment [7] was “inactive” each time. The Potency in experiment [2] is 57.2 µM (active). Moreover, the result in experiment [5] and in experiment [8] was inactive.

On to `O=C1c2ccccc2-c2n[nH]c3cccc1c23`, for which the Potency entry in [1], in experiment [2], in experiment [3], in experiment [4] and in experiment [6] was “inactive” in each case. Moreover, the Potency in [9] is 0.784 µM (active); in experiment [7] it was 12.6 µM [fluorescent] (active). The molecule was classed as inactive in experiment [5] and in experiment [8].

`Oc1ccc(Cl)cc1C1CCCC1`: the Potency result in [1], in [2], in experiment [3], in experiment [6] and in [7] was “inactive” each time. In [9], the Potency is 3.86 µM (active). For the same molecule, the call in [5] and in experiment [8] was inactive.

For the molecule `Nc1c(CC(=O)O)cccc1C(=O)c1ccccc1`, the Potency entry in [1], in experiment [2], in experiment [3], in [4], in experiment [9] and in [6] was “inactive” throughout. In [7], the Potency result is “inactive”. Further, the result in [8] was inactive.

In the case of `C[C@H]1O[C@@H](O[C@H]2CC[C@@]3(C)[C@H](CC[C@@H]4[C@@H]3C[C@@H](O)[C@]3(C)[C@@H](C5=CC(=O)OC5)CC[C@]43O)C2)C[C@H](O)[C@@H]1O[C@H]1C[C@H](O)[C@H](O[C@H]2C[C@H](O)[C@H](O[C@@H]3O[C@H](CO)[C@@H](O)[C@H](O)[C@H]3O)[C@@H](C)O2)[C@@H](C)O1`, the Potency result in [1], in [4] and in experiment [7] was “inactive” each time. Moreover, the Potency is 0.168 µM (active) in experiment [2], 0.531 µM (active) in experiment [3] and 1.68 µM (active) in experiment [9]. The molecule was called inactive in experiment [5] and in [8].

Regarding `CCCCCCCC[N+](C)(C)CCCCCCCC`, the Potency entry in experiment [1], in [2], in [3], in experiment [4], in experiment [6] and in experiment [7] was “inactive” throughout. In addition, the Potency in [9] was 21.1 µM (active) and 23.7 µM (active). For the same molecule, the result in experiment [5] and in experiment [8] was inactive.

Regarding `O=C1CCC(c2ccc(-n3ccnc3)cc2)=NN1`, the Potency entry in experiment [1], in experiment [2], in [3], in experiment [4], in [9] and in [6] was “inactive” throughout. Moreover, the Potency result in experiment [7] was “inactive”. Further, the call in experiment [5] and in experiment [8] was inactive.

Consider `C[C@@H]1C(=O)NC2=Nc3cccc(Cl)c3CN21`, for which the Potency entry in experiment [1], in experiment [2], in experiment [3], in experiment [4], in experiment [6] and in [7] was “inactive” throughout. The molecule was called inactive in [5] and in experiment [8].

Consider `Cc1cc(N)c2ccccc2[n+]1CCCCCCCCCC[n+]1c(C)cc(N)c2ccccc21`, for which the Potency result in [1], in experiment [2], in [3], in experiment [4], in [9] and in [6] was “inactive” in each case. For the same molecule, the Potency result in experiment [7] was “inactive”. Besides, the call in experiment [5] and in [8] was inactive.

For the molecule `CC(C)(C)c1ccc2c(S(=O)(=O)O)c(C(C)(C)C)ccc2c1`, the Potency result in experiment [1], in [2], in [3], in experiment [4], in experiment [6] and in [7] was “inactive” throughout. The call in experiment [5] and in experiment [8] was inactive.

As for `COc1cccc2c1[C@@H]1CN(CCCCn3c(=O)[nH]c4c(sc5ncc(-c6ccccc6)nc54)c3=O)C[C@@H]1CO2`, the Potency result in experiment [1], in experiment [4], in [6] and in [7] was “inactive” each time. Further, the Potency is 29.8 µM (active) in experiment [2], 26.6 µM (active) in experiment [3] and 13.3 µM (active) in experiment [9]. Also, the molecule was classed as inactive in experiment [5] and in [8].

With `C=C1C(CCl)(CCl)C2(Cl)C(Cl)C(Cl)C1(Cl)C2(Cl)Cl` (stereo not given), the Potency entry in experiment [1], in experiment [4] and in experiment [7] was “inactive” each time. For the same molecule, the Potency is 10.6 µM (active) and 60.4 µM (active) in experiment [2]; 3.76 µM (active) and 4.28 µM (active) in experiment [9]. For the same molecule, the outcome in [5] and in [8] was inactive.

In the case of `COc1c(Br)cc(Br)c(C)c1Br`, the Potency entry in experiment [1], in [2], in experiment [3], in experiment [4], in [6] and in [7] was “inactive” in each case. The call in [8] was inactive.

Take `Cc1cc(F)ccc1-c1cc(N2CC[C@@H](O)[C@H]2CO)ncc1N(C)C(=O)C(C)(C)c1cc(C(F)(F)F)cc(C(F)(F)F)c1`: the Potency result in experiment [1], in experiment [6] and in experiment [7] was “inactive” in each case. Also, the Potency was 19 µM (active) in [2], 47.8 µM (active) in experiment [3] and 21.4 µM (active) in [9]. Moreover, the result in experiment [5] and in experiment [8] was inactive.

For `CCCCC/C=C\C=C\C(=O)OCC`, the Potency entry in experiment [1], in [3], in [4], in [6] and in experiment [7] was “inactive” throughout. For the same molecule, the Potency is 56.8 µM (active) in [2] and 71.5 µM (active) in experiment [9]. In addition, in experiment [8], the call was inactive.
